Most compounds without a hit are left out; they make up all but 3.9% or so of the library.
p53null 39C tox: p53 null cell cytotoxicity, nonpermissive temperature; H1299 p53-null (neo) cells, 39C, ATPlite viability, 24 h; Potency, µM (doses to about 46.1 µM), for the others: at the top dose activity, negative = cell killing, most hits filed as cytotoxic; 55,000 tested, 0.97% active; AID 904;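 note: potency is the fitted concentration of half-maximal effect; 0% = DMSO only and -100% = full killing by 100 µM tamoxifen; nearly all actives have a fitted effect of over 50% in size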
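Temperature-shift cytotoxicity format: compound titrations on p53-null or A138V-expressing H1299 cells held 24 hr at 39C, cell ATP then measured, AC50 from Hill model.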
GALC G270D act: enhancers of human galactocerebrosidase G270D mutant activity in cells; P54803; Potency, µM (titrated, usually from 57.5 µM), usual class: activators; 145M-Twi-hGALC-G270D cells (Twitcher mouse brain line with human GALC G270D), HMU-beta-Gal fluorescence, 48 h; 45,000 tested, 0.1% active; AID 1159614; note: potency is the fitted concentration of half-maximal effect; 0% is about no effect; nearly all actives have a fitted effect of over 65% in size
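Live 145M-Twi cells (Twitcher mouse brain-derived, GALC-null) stably expressing human GALC-G270D, with a wild-type GALC line, were compound-treated. Residual GALC activity was then read as fluorescence from 0.1 mM final HMU-β-gal at pH 5.2; higher signal means activation.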
p53null 32C tox: selectivity test: cytotoxicity in p53 null cells, permissive temperature; 55,000 tested, 0.62% active; Potency, µM (top dose mostly 46.1 µM), for inactives: top-dose activity change, negative = cytotoxicity, hits mostly cytotoxic; H1299-neo p53 null cells, ATP luminescence, 24 h, 32C;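 note: potency is the fitted concentration of half-maximal effect; 0% = DMSO only and -100% = full killing by 100 µM tamoxifen; nearly all actives have a fitted effect of over 55% in size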
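Cells lacking p53 (H1299-neo) are plated at 600 per well and allowed to settle overnight at 37C. Test compounds (up to 46 uM) are added and held 24 hours at 32C, then ATP is quantified by luminescence.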
DRV1 agonist: activates human resolvin D1 receptor GPR32 | O75388 | CHO-K1 GPR32 beta-arrestin PathHunter luminescence, 90 min; zero percent set by DMSO-only wells | activation, % at 76.9 µM | 48,000 tested, 2.5% active | AID 1346428;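 active = activation of at least 60% and not above a set upper limit, about 1 call in 100 departs from these limits; inconclusive = activation of 40% to 60%, or above that upper limit; inactive = activation under 40%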; note: 0% is about no effect
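Step 1: seed CHO-K1 GPR32 beta-arrestin cells, 2,500/well, overnight at 37 °C. Step 2: add compounds, 90 min at 37 °C. Step 3: detection reagent, 1 h ambient, then luminescence.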
FH mod: Identification of activators of human fumarate hydratase by quantitative high-throughput screening | Fumarate hydratase, mitochondrial (Homo sapiens), P07954 | FH coupled MDH/diaphorase resazurin fluorescence, 15 min | Potency, µM (titrated, usually from 79.9 µM), inactives show top-dose activity change, negative = inhibition, actives largely listed as inhibitors | 54,000 tested, 0.22% active | AID 1347055, 2019; note: potency is the fitted concentration of half-maximal effect; % is set by controls: 0 for no effect and ±100 for the full control effect; the screen sought activators but most active calls are inhibition curves; nearly all actives have a fitted effect of over 45% in size
NTMT1 inh: inhibitors of human N-terminal methyltransferase NTMT1. Q9BV86. NTMT1 MTase-Glo SAH luminescence, purified enzyme. Potency, µM (doses to about 114 µM), for the others: at the top dose activity change, negative = inhibition, most hits filed as inhibitors. 59,000 tested, 2.5% active. AID 1645870;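 note: potency is the fitted concentration of half-maximal effect; plate controls were DMSO vehicle for no effect and no enzyme for full effect; nearly all actives have a fitted effect of over 65% in size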
Target sequence (Q9BV86 whole entry, looked up): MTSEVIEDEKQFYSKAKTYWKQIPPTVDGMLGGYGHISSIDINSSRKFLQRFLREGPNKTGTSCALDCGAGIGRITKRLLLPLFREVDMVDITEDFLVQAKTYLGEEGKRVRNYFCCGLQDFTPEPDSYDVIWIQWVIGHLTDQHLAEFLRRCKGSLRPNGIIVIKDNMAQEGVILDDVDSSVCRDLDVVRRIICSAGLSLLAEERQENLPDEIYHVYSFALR
DYRK1A KinaseGlo: human DYRK1A kinase inhibition by ATP depletion readout; recombinant DYRK1A, Kinase-Glo ATP depletion luminescence; Potency, µM (series often up to 76.9 µM), for inactives: top-dose activity change, negative = inhibition, actives largely listed as inhibitors; shares compounds with NTMT1 inh; 100 tested, 80% active
CLK4 KinaseGlo: inhibits human CLK4 kinase in Kinase-Glo confirmation; Potency, µM (highest dose often 76.9 µM), without a hit: top-dose activity, negative = inhibition, actives largely listed as inhibitors; recombinant Clk4, Kinase-Glo ATP luminescence, 4.5 h; shares compounds with NTMT1 inh; AID 493204; 90 tested, 90% active
NNMT counter: human NNMT inhibition, NTMT1 counter-screen; shares compounds with NTMT1 inh; NNMT MTase-Glo luminescence, SAH detection; Potency, µM (top dose mostly 57.1 µM), inactives show at the highest dose activity, negative = inhibition, most hits filed as inhibitors; 120 tested, 10% active; AID 1645878
Target sequence (P40261 whole entry, looked up): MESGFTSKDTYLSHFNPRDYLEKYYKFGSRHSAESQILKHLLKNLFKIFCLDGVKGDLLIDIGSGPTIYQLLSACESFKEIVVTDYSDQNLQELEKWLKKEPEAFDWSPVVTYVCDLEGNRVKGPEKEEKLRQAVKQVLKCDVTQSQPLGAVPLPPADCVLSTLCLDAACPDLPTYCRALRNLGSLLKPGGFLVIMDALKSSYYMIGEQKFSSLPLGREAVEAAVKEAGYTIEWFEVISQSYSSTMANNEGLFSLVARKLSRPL
The depositor's hits bear a star; i = inactive; ? = inconclusive; . = no result given; [ ] = remark or other dose. Unless noted, calls come from the whole dose curve; as a rule, active = well fitted curve in the direction sought with a large enough effect; inconclusive = small, poorly fitted or top-dose-only effect, or another doubt; inactive = no such curve, though single readings can be large; an effect the other way counts as inactive or inconclusive.

SMILES | p53null 39C tox | GALC G270D act | p53null 32C tox | DRV1 agonist | FH mod | NTMT1 inh | others
COc1nc2ccc(Br)cc2cc1[C@@H](c1ccccc1)[C@@](O)(CCN(C)C)c1cccc2ccccc12 | . | . | . | . | -11% | -1%[57.5 µM]
C=C1CC2[C@@]3(C)C=CC(=O)C(C)(C)C3=C(O)C(=O)[C@@]2(C)C2(C(=O)OC)C(=O)C(C)OC(=O)[C@@]12C (stereo partly drawn) | . | . | . | . | -3%[53.3 µM] | 3%[29.8 µM]
C=CCn1c(C)cc(C(=O)COC(=O)[C@@H](NC(=O)c2ccccc2Cl)C(C)C)c1C | . | . | 11µM* | . | . | .
CCC[C@H](NC(=O)[C@@H]1[C@H]2CCC[C@H]2CN1C(=O)[C@@H](NC(=O)[C@@H](NC(=O)c1cnccn1)C1CCCCC1)C(C)(C)C)C(=O)C(=O)NC1CC1 | . | . | . | . | . | 45µM*
CC1(C)C(=O)N2c3ccccc3[C@]3(CC(n4cnc5ccccc5c4=O)C(=O)O3)[C@H]2N1O (stereo partly drawn) | . | . | . | . | -3%[53.3 µM] | 6%[29.8 µM]
CCOc1ccccc1N1CC(c2nc3ccccc3n2CCCOc2ccccc2OC)CC1=O (stereo not drawn) | -11% | i | -2% | -11 | ? | 3%
CC1(C)CCCC2(C)C1C(OC(=O)/C=C/C=C/C=O)C=C1COC(=O)C12O (stereo not drawn) | . | . | . | . | 4%[53.3 µM] | 3%[29.8 µM]
Cc1ccc(-c2c(C(=O)CCl)n(CCCO)c3ncnc(N)c23)cc1 | . | . | . | . | -5% | 4%[57.5 µM]
CCOC(=O)NNc1nncc2ccccc12 | . | i | . | 3 | -7%[53.3 µM] | -1%[57.5 µM]
COc1ccc2c(c1)[C@]1(C[C@H]1c1ccc3c(/C=C/c4ccc(CN5C[C@@H](C)O[C@@H](C)C5)cc4)n[nH]c3c1)C(=O)N2 | . | . | . | . | . | 2%
Cc1cccc(Nc2nc(-c3ccncc3)cs2)c1 | . | . | . | . | -2% | 2.5µM* | NNMT counter=8.9µM*
CCc1ccccc1NC(=O)Cn1nc(-c2cc(C)ccc2C)c2c(c1=O)CCCC2 | 22% | i | -2% | -6 | ? | 89µM*
Nc1ccc(C(=O)O)c(O)c1 | . | i | . | -9 | -7%[53.3 µM] | 36%[57.5 µM]
O=C(CC(c1cccs1)N1Cc2ccccc2C1=O)Nc1cccc(F)c1 (stereo not drawn) | 1% | i | -8% | 61* | 3% | 5%
COc1cccc(-c2ccc3ncnc(NCc4cccs4)c3c2)c1 | . | . | . | . | . | -20% | DYRK1A KinaseGlo=7.3µM*
COc1cccc(NS(=O)(=O)c2ccc3c(c2)N(C)C(=O)CC(=O)N3C)c1 | -7% | i | -10% | 2 | 2% | 11%
CCn1c(=N)c(C(=O)NCc2ccccc2)cc2c(=O)n3cccc(C)c3nc21 | -2% | i | -1% | 16 | 4% | -1%
CC(=O)C1=C(O)C2c3c[nH]c4cccc(c34)CC2C(C)(C)N(C)C1=O (stereo not drawn) | . | . | . | . | -5% | ?
Cc1ccc(NC(=O)c2cnn3c(-c4ccccc4)cc(C)nc23)cc1 | . | . | . | . | . | 17%
CCOC(=O)c1ccoc1-c1ccc2ncnc(NCCc3cnc[nH]3)c2c1 | . | . | . | . | . | -9% | DYRK1A KinaseGlo=?
